Experiment [1] has as its system Zika virus NS2B-NS3 protease. As to the kind of experiment: Primary screen GU AMC qHTS for Zika virus inhibitors (AID 1347154). Further: nearly all actives have a fitted effect of over 70% in size. The method in brief:
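Unlinked Zika NS2B hydrophilic domain/NS3 protease domain noncovalent complex (25 nM final) in 10 mM Tris-HCl pH 8.0, 0.01% Tween 20, with AMC peptide substrate. Fluorescence (ex 340, em 450 nm) change over 15 min, room temperature; percent inhibition fitted to 4-parameter Hill equation.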

Experiment [2] relates to Zika virus NS2B-NS3 protease (unlinked complex). As to the kind of experiment: Primary screen GU Rhodamine qHTS for Zika virus inhibitors: Unlinked NS2B-NS3 protease assay (AID 1347159). Further: nearly all actives have a fitted effect of over 60% in size. A digest of the protocol:
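A qHTS format was used, with compound concentrations ranging up to 114 microM. Each compound was preincubated with 25 nM NS2B-NS3 protease, and the substrate was then added at 1.5 microM. Curves were fitted with a 4-parameter Hill model.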
Background: qHTS replaces the single test concentration by a dilution series.

The subject of experiment [3] is Zika virus NS2B-NS3 protease (linked construct). As to the kind of experiment: Primary screen NINDS Rhodamine qHTS for Zika virus inhibitors (AID 1347160). Further: nearly all actives have a fitted effect of over 55% in size. The settings on record: outcome: dose series up to 57.1 µM unless noted. The method in brief: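 Kinetic fluorescence (Ex 480 nm, Em 540 nm) over 15 min with 1.5 microM Rhodamine110 peptide and 25 nM linked protease.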

Experiment [4] is described as follows: qHTS to identify inhibitors of the type 1 interferon - major histocompatibility complex class I in skeletal muscle: primary screen against the NCATS Pharmaceutical Collection (AID 1347407).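 Further: luminescence of HiBiT knocked into endogenous HLA-B as interferon-induced MHC class I level.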 The method in brief:
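Cells were seeded with 4 ng/ml IFN-beta, incubated 1 h, then dosed with compounds over eight 1:5 steps up to 46 uM final. After 24 h at 37 C, HiBiT lytic reagent was added and luminescence read after 10 min lysis in the dark.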

Results filed as inconclusive are left out. A call without a number means that no potency is given here. The source made the active and inactive calls. The call rests on the fitted dose curve; in most records, active means well fitted curve in the direction sought with a large enough effect; inconclusive means small, poorly fitted or top-dose-only effect, or another doubt; inactive means no such curve, though single readings can be large; an effect the other way counts as inactive or inconclusive.

For `Nc1c(I)cc(I)c(C(=O)N(CCC(=O)O)c2ccccc2)c1I`, the Potency result in experiment [1] was “inactive”.

Turning to `Clc1ccc2c(c1)Nc1ccccc1S2`, in experiment [1], the Potency entry was “inactive”.

`C[C@@H]1CCC[C@H](C)N1CCCC(O)(c1ccccc1)c1ccccn1` (stereo partly specified): the Potency entry in experiment [1] was “inactive”.

On to `CCCCCCCCCCCCCCCC[n+]1ccccc1`, for which, in experiment [1], the Potency result is “inactive”.

Take `C[N+](C)(CCOc1ccccc1)Cc1cccs1`: the Potency result in experiment [1] was “inactive”.

In the case of `CC(=O)Oc1ccc(C2(c3ccc(OC(C)=O)cc3)Oc3ccccc3NC2=O)cc1`, the Potency entry in experiment [1] and in experiment [2] was “inactive” in each case. For the same compound, the call in experiment [3] was inactive.

`COc1cc(C(=O)OC(COCCC(C)C)CN2CCOCC2)cc(OC)c1OC` (stereo unspecified): the Potency entry in experiment [1], in experiment [2] and in experiment [4] was “inactive” each time. Also, the compound was called inactive in experiment [3].

`CCCCCCCCCCCCCC[N+](C)(C)C`: the Potency result in experiment [1] was “inactive”.

With `CC(C)(c1ccc(O)cc1)c1ccc(O)cc1`, the Potency result in experiment [1] was “inactive”.

As for `CCCc1ncc(C(=O)O)s1`, the Potency entry in experiment [1] was “inactive”.

`O=C(OCC(O)CO)c1ccccc1Nc1ccnc2c(C(F)(F)F)cccc12` (stereo unspecified): in experiment [1], the Potency entry is “inactive”.

`O=S(=O)(O)c1ccc2nc(-c3ccccc3)[nH]c2c1`: the Potency result in experiment [1] is “inactive”.

`COC(=O)c1cc(S(N)(=O)=O)ccc1OC`: the Potency entry in experiment [1] was “inactive”.

On to `CN(C)CCOC1=Cc2ccccc2Sc2ccc(Cl)cc21`, for which the Potency result in experiment [1] is “inactive”.

Regarding `Brc1ccccc1-c1ccccc1`, the Potency entry in experiment [1] is “inactive”.

Consider `Nc1ccc(O)cc1`, for which the Potency entry in experiment [1] was “inactive”.

For the compound `CCN1C(=O)c2ccccc2C1Nc1ccc(OCCN2CCCCC2)cc1` (stereo unspecified), the Potency result in experiment [1], in experiment [2] and in experiment [4] was “inactive” in each case. Besides, the outcome in experiment [3] was inactive.

In the case of `Nc1c(NC/C=C\COc2cc(CN3CCCCC3)ccn2)c(=O)c1=O`, the Potency entry in experiment [1], in experiment [2] and in experiment [4] was “inactive” each time. The call in experiment [3] was inactive.

Consider `N#CSCC(=O)O`, for which the Potency entry in experiment [1] is “inactive”.

For the compound `CC(=O)O[C@@H]1CC2C3CCc4cc(OC(=O)c5ccccc5)ccc4C3CCC2(C)[C@H]1OC(C)=O` (stereo partly specified), in experiment [1], the Potency entry is “inactive”.

The values are drawn from PubChem BioAssay (NCATS).
